# Active and inactive are the calls of the source. Unless noted, how the calls were made is not given here.
# Legend:
# [1] = system: Wnt5a (protein binding on small-molecule microarray); assay: Wnt5a binders on small-molecule microarray, primary screen, biophysical, 635/667 nm fluorescence (AID 1142); details: 635 nm fluorescence, higher = more signal;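 further: fluorescence read at 667 nm with signal to noise per printed feature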
# [2] = cell viability in Huh7 cells, primary screen, cytotoxicity control for HCV replication inhibitor project, CellTiter-Glo luminescence, basal, 48 h (AID 1143); details: Huh7 HCV replicon, higher = more signal, called active from +8 up or from −8 down;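 further: Huh7 hepatoma cells carrying a hepatitis C replication reporter with no stimulus; test concentration not given here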
# [3] = P. aeruginosa biofilm formation inhibitors, primary screen, PAO1 strain, BacTiter-Glo luminescence, LB-PBS (AID 1144); details: 12 h, higher = more signal
# [4] = CREB reporter modulators without forskolin, primary screen, cell-based, PC12, CRE-LacZ reporter, unstimulated (AID 1145); details: no forskolin, luminescence, 4.5 h, higher = more signal, called active from +8 up or from −8 down
# [5] = CREB reporter modulators under forskolin, primary screen, cell-based, PC12, CRE-LacZ reporter, forskolin-stimulated (AID 1146); details: luminescence, 4.5 h, higher = more signal, called active from +8 up or from −8 down;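 further: PC12 cells with 6xCRE LacZ reporter stimulated by forskolin 10 µM; beta-galactosidase reporter signal reflecting CREB driven transcription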
# [6] = target: Streptavidin (Streptomyces avidinii) (UniProt P22629); assay: streptavidin binders on small-molecule microarray, primary screen, artefact control for SMM compound annotation, biophysical, 635/667 nm fluorescence (AID 1147); details: streptavidin binding, higher = more signal;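 further: signal reflects streptavidin binding to arrayed compounds as a control protein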
# Chain of Streptavidin (Streptomyces avidinii) (P22629 whole entry, looked up): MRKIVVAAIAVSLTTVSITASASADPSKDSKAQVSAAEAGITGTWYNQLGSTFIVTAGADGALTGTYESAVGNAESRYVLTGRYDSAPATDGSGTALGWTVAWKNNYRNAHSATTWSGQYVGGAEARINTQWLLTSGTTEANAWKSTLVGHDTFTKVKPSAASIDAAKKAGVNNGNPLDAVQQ
# [7] = small-molecule binders of probe aInhba, primary screen, biochemical, small-molecule microarray, 635/667 nm fluorescence (AID 1148); details: higher = more signal;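 further: score merges 667nm spot fluorescence with signal-to-noise for antibody binding to printed compounds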
# [8] = target: Torsin-1A (Homo sapiens) (UniProt O14656); assay: torsin A binders from cell lysate, primary screen, small-molecule microarray, wild-type, 635/667 nm (AID 1149); details: COS7 hTOR1A-WT lysate, 635 nm fluorescence, higher = more signal
# Chain of Torsin-1A (Homo sapiens) (O14656 whole entry, looked up): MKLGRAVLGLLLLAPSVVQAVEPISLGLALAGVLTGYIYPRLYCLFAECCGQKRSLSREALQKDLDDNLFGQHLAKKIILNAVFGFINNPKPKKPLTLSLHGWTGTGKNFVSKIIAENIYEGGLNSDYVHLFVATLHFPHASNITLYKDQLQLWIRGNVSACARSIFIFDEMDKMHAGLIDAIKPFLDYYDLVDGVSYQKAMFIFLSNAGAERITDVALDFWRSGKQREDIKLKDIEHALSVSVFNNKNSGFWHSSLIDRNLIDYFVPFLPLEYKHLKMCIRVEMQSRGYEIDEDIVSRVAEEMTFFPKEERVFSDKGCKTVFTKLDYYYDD
# [9] = target: Torsin-1A (Homo sapiens) (UniProt O14656); assay: small-molecule binders of mutant TOR1A in lysate, primary screen, cell lysate, small-molecule microarray, COS7 lysate, 635/667 nm fluorescence (AID 1150); details: COS7 hTOR1A mutant lysate, 635 nm fluorescence, higher = more signal;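 further: score pools 667 nm emission and signal to noise measuring lysate protein binding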
# [10] = system: Sonic hedgehog protein (Shh); assay: small-molecule binders of Shh protein, primary screen, biochemical, small-molecule microarray, 635/667 nm fluorescence (AID 1151); details: small-molecule microarray binding, 635 nm fluorescence; higher = more signal;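 further: Shh protein binding to compounds spotted on small-molecule microarray slides; score combines spot fluorescence intensity with signal-to-noise across triplicate slides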
# [11] = E. coli DRC41 culture turbidity changes, primary screen, E. coli filamentation inducer project, strain DRC41, OD650, 48 h (AID 1152);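 further: E. coli MC1000 strain DRC41 lacking acrAB efflux pump and sulA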; details: E. coli DRC41 (acrAB sulA), higher = more signal, called active from +8 up or from −8 down
# [12] = small-molecule binders of probe aLefty1, primary screen, biochemical, small-molecule microarray, 635/667 nm fluorescence (AID 1153); details: higher = more signal;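 further: score merges spot fluorescence with signal-to-noise ratio from the scanned slide images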
# [13] = PSAC antagonists in infected red cells, primary screen, cell-based, P. falciparum Indochina, OD700, 1 h (AID 1154); details: P. falciparum Indochina infected RBC osmotic lysis, higher = more signal, called active from +8 up or from −8 down
# [14] = PSAC antagonists in infected red cells, primary screen, cell-based, P. falciparum Indochina, OD700, 2 h (AID 1155);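 further: lysis reports solute entry through the parasite surface anion channel PSAC; channel blockers reduce lysis of infected cells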; details: P. falciparum Indochina infected erythrocytes, osmotic lysis OD700; higher = more signal, called active from +8 up or from −8 down
# [15] = osmotic lysis modulators in infected erythrocytes, primary screen, PSAC antagonist project, cell-based, P. falciparum Indochina, OD700, 3 h (AID 1156); details: higher = more signal, called active from +8 up or from −8 down
# [16] = PSAC antagonists in infected red cells, primary screen, cell-based, P. falciparum Indochina, OD700, 18 h (AID 1157); details: P. falciparum Indochina infected erythrocytes, osmotic lysis OD700, 18 h; higher = more signal, called active from +8 up or from −8 down
# [17] = modulators of S6 phosphorylation in cells, primary screen, cell-based, A549, cytoblot, luminescence, serum-stimulated (AID 1158); details: A549 phospho-S6 cytoblot, 5 h, higher = more signal;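 further: serum-stimulated A549 lung adenocarcinoma cells; signal is phosphorylated S6 detected by cytoblot immunostaining with HRP secondary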
# [18] = target: NADPH oxidase 2 (Homo sapiens) (UniProt P04839); assay: NOX2-dependent H2O2 signal modulators, primary screen, NOX inhibitor project, cell-based, HEK293-NOX2, PMA-stimulated, Amplex Red fluorescence (AID 1159); details: 45 min, higher = more signal, called active from +8 up or from −8 down; further: test concentration not given here
# Chain of NADPH oxidase 2 (Homo sapiens) (P04839 whole entry, looked up): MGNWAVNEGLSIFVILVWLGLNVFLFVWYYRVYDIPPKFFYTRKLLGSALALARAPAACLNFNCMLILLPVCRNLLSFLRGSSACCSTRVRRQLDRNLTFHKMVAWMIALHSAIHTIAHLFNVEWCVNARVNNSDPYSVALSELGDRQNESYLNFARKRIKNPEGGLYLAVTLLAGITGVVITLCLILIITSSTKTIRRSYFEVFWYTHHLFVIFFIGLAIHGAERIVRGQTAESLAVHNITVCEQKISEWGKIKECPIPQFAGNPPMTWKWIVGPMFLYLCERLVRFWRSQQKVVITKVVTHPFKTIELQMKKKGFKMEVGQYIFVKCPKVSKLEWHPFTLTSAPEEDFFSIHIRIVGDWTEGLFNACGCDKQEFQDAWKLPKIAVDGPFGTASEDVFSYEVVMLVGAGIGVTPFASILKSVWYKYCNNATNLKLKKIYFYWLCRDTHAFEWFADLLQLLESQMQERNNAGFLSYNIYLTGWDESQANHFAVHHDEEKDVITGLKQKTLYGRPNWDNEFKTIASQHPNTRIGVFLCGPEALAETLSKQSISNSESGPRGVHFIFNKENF
# [19] = target: NADPH oxidase 4 (Homo sapiens) (UniProt Q9NPH5); assay: NOX4-dependent H2O2 signal modulators, primary screen, NOX inhibitor project, cell-based, HEK293-NOX4, tetracycline-induced, Amplex Red fluorescence (AID 1160); details: 45 min, higher = more signal, called active from +8 up or from −8 down
# Chain of NADPH oxidase 4 (Homo sapiens) (Q9NPH5 whole entry, looked up): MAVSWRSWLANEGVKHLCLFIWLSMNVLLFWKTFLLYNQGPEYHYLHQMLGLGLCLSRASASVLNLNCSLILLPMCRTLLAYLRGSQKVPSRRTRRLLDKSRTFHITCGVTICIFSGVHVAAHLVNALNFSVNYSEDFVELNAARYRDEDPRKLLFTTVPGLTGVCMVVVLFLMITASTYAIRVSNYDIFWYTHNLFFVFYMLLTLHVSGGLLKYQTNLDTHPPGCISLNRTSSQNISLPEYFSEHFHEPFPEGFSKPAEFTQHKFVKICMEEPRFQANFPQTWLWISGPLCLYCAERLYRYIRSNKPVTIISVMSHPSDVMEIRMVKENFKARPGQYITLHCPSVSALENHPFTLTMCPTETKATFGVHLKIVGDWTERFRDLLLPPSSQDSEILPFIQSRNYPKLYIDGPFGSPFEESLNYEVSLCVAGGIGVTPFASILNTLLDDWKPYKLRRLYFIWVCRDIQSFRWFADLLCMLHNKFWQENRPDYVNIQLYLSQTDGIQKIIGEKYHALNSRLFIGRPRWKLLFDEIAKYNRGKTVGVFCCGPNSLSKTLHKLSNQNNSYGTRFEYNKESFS
# [20] = target: NADPH oxidase 5 (Homo sapiens) (UniProt Q96PH1); assay: NOX5-dependent H2O2 signal modulators, primary screen, NOX inhibitor project, cell-based, HEK293-NOX5, Amplex Red fluorescence (AID 1161); details: HEK293-NOX5, ionomycin, 45 min, higher = more signal
# Chain of NADPH oxidase 5 (Homo sapiens) (Q96PH1 whole entry, looked up): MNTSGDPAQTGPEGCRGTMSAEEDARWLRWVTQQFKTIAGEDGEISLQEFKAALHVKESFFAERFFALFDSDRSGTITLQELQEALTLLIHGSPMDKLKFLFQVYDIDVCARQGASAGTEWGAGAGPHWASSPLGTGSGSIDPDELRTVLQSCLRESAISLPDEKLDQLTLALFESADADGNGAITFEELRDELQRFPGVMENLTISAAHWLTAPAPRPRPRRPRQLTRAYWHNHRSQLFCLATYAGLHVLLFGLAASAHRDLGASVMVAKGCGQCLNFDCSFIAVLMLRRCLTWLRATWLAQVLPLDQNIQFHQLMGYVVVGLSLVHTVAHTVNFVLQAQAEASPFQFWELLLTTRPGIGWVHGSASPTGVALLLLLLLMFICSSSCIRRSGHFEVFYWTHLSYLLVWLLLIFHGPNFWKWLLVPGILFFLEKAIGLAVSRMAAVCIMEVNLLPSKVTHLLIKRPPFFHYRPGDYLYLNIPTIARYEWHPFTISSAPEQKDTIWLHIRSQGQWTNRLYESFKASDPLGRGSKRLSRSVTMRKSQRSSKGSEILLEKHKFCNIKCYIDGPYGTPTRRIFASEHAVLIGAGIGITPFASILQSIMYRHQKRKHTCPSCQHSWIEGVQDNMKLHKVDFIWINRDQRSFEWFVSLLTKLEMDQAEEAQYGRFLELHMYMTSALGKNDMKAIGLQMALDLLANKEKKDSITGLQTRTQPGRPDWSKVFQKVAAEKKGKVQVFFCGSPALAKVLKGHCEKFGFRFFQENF
SMILES,composite z-score [1],z-score [2],z-score [3],z-score [4],z-score [5],composite z-score [6],composite z-score [7],composite z-score [8],composite z-score [9],composite z-score [10],z-score [11],composite z-score [12],z-score [13],z-score [14],z-score [15],z-score [16],z-score [17],z-score [18],z-score [19],z-score [20]
C=C(COC)/C(=C/C[C@@H](OC(C)=O)c1ccc(OCCO)cc1)c1cnc2ccccc2c1,0.837,-2.22 (inactive),-0.826 (inactive),3.77 (inactive),-0.861 (inactive),1.36,-0.0403,-0.148,0.647,1.75,2.11 (inactive),0.127,20.2 (active),3.53 (inactive),0.844 (inactive),-0.282 (inactive),1.81,-2.04 (inactive),-0.287 (inactive),-1.08
CN1C(=O)C2C=CC(C(O)c3ccccc3)N(N(c3ccccc3)c3ccccc3)C2C1=O (stereo not given),-0.117,0.653 (inactive),0.808 (inactive),-0.712 (inactive),0.635 (inactive),0.39,0.0051,-0.351,-0.398,0.522,-0.84 (inactive),0.267,0.581 (inactive),0.693 (inactive),-0.284 (inactive),0.9 (inactive),-0.809,-1.19 (inactive),-0.586 (inactive),0.121
NCCCCCCNC(=O)[C@@H]1C[C@@H]2C(=O)NCC(=O)N2[C@@H]1c1ccc(O)cc1,0.387,-0.402 (inactive),-2.2 (inactive),-1.07 (inactive),0.0413 (inactive),0.718,-0.104,1.3,0.665,2.18,0.812 (inactive),-0.0126,0.846 (inactive),1.04 (inactive),4.22 (inactive),0.497 (inactive),0.257,-0.302 (inactive),0.4 (inactive),0.182
CCc1cccc(NC(=O)O[C@H]2[C@H](OC(=O)Nc3ccccc3-c3ccccc3)[C@@H](OC(=O)Nc3ccccc3-c3ccccc3)[C@@H](OC)O[C@@H]2CO)c1,0.729,-6.04 (inactive),-0.0932 (inactive),-0.655 (inactive),-0.756 (inactive),0.751,-0.0087,1.19,1.64,0.203,-1.5 (inactive),0.419,3.37 (inactive),0.995 (inactive),-0.975 (inactive),1.31 (inactive),-0.84,-5.54 (inactive),-1.18 (inactive),-1.13
NC(=O)N1C(=O)C2C(C1=O)C1C=C(c3ccc(CO)cc3)C2C(c2cccs2)N1Cc1cccc(OC(F)(F)F)c1 (stereo not given),0.24,-3.63 (inactive),0.945 (inactive),1.08 (inactive),-1.58 (inactive),0.514,0.29,0.635,0.522,0.235,-3.19 (inactive),0.424,3.08 (inactive),-0.687 (inactive),0.195 (inactive),-1.98 (inactive),2.65,-1.02 (inactive),-1.22 (inactive),-1.25
CC(C)[Si]1(C(C)C)O[C@@H](c2ccccc2)c2cc(-c3ccc(-c4ccc(Cl)c(Cl)c4)o3)nc(-c3ccccc3)c21,-0.0503,-0.62 (inactive),0.115 (inactive),-1.12 (inactive),2.02 (inactive),0.105,-0.0044,-0.118,0.261,0.15,-1.12 (inactive),-0.0611,0.704 (inactive),0.0805 (inactive),-0.449 (inactive),0.656 (inactive),-0.121,-0.364 (inactive),1.36 (inactive),1.26
O=C(CS)NCCCCCCNC(=O)[C@@H]1C[C@@H]2C(=O)NCC(=O)N2[C@@H]1c1cccc(OCCO)c1,0.136,0.429 (inactive),-0.865 (inactive),-0.252 (inactive),-0.695 (inactive),0.0478,-0.613,1.29,1.28,0.88,0.74 (inactive),-0.887,3.29 (inactive),0.156 (inactive),2.38 (inactive),0.104 (inactive),0.59,1.54 (inactive),0.845 (inactive),0.711
COCCOC(=O)N1C(=O)[C@@]2(c3cc(C#CC4(O)CCCCCC4)ccc31)[C@H](c1ccc(OCCO)cc1)N1[C@H](c3ccccc3)[C@H](c3ccccc3)OC(=O)[C@H]1[C@@H]2C(=O)N1CCN(c2ncccn2)CC1,0.499,-0.922 (inactive),0.517 (inactive),0.346 (inactive),0.838 (inactive),2.07,0.0541,0.782,0.629,1.17,-0.393 (inactive),0.813,7.73 (inactive),2.47 (inactive),0.493 (inactive),1.12 (inactive),-0.537,1.61 (inactive),0.854 (inactive),1.83
